We go through 60 sequences from the OligoGym collection.

Common to all, as to test: pooled miR-30 sensor sort-seq; sequence = guide strand
Conditions in all cases: shRNA

In assay [1] the target is CHID1.
In assay [2] the target is CHRM2.
The target in assay [3] is CHI3L1.
Assay [4] deals with CHMP2A.
Assay [5] has as its target CHRNA1.
Assay [6] deals with CHRNE.
Also: reference of the scale not given here.

On to ATGCGCTGTAGAGTAGTCGTAG, for which the sensor-assay potency score (higher = more potent) in assay [1] was -0.323.
On the same count and under the same terms, for TAGTCCATACCATAGAAGTTGA the value was -1.13.
In assay [2], TTTTGTGACACAGAAGTACCTG showed a sensor-assay potency score (higher = more potent) of 0.758.
The same measure, in the same setting: the result for TTAAAGGTCTTCTTGAAGGTGG reads 0.265; that for TTGGCTTCACTATCCTTCCTTG, -0.217.
With TTTGACGCTTTCCTGGTCGTCG, in assay [3], the sensor-assay potency score (higher = more potent) is -0.339.
In assay [4], ATCATTCATCATCTCCTCCTTC returned a sensor-assay potency score (higher = more potent) of -0.0683.
TTTCATCTCCATTCTGACCTGA registered a sensor-assay potency score (higher = more potent) in assay [2] of 0.602.
For TTGTTGGACTTGAGTGTCTGGA, in assay [4], the sensor-assay potency score (higher = more potent) is -0.834.
On the same count and under the same terms, for TCTAGTTTCTGTCGCTCGCGGT the value was -0.825; for AAGTCTTTTGCCATGATGCGAA, -0.973.
Same read-out and setting: for TTTCTGTCGCTCGCGGTCCAGC the value was -1.66.
The same measure, in the same setting: the result for TTGAGTGTCTGGATCTTGAGGG reads 0.547.
Sequence AACTTGCGCACATAGCGCCGGG came in with a sensor-assay potency score (higher = more potent) in assay [4] of -1.16.
On the same count and under the same terms, the result for TGCAATGATTTTCTTCTCCTGG reads -0.535.
As to TTTGAGGTCCGTCACCACCAAA, in assay [1], the sensor-assay potency score (higher = more potent) is -1.77.
In turn, TTCCTTTATAAATTCGGCCTTC displayed a sensor-assay potency score (higher = more potent) in assay [3] of -0.526.
Sequence TTCGCCACTTGGACTTCGGGTC showed a sensor-assay potency score (higher = more potent) in assay [1] of -0.182.
For the sequence TATCTCATCCTCACTGTCTAAG, the sensor-assay potency score (higher = more potent) in assay [1] is -0.858.
In assay [2], TTCATAACTGAGGCATTGCTGA registered a sensor-assay potency score (higher = more potent) of -0.852.
In assay [2], TATTAGAGGCAACAGCACTGAC yielded a sensor-assay potency score (higher = more potent) of -0.688.
TTCATCTTCCTCATCACCCATG displayed a sensor-assay potency score (higher = more potent) in assay [4] of -0.68.
In assay [2], TTAGTCATCTTCACAATCTTGC showed a sensor-assay potency score (higher = more potent) of 0.87.
The same measure, in the same setting: the result for TTAATGAGCACCATGACATTGT reads -0.0449.
In the case of AAACTTGCGCACATAGCGCCGG, the sensor-assay potency score (higher = more potent) in assay [4] was -0.531.
The sequence TCATCTTCACAATCTTGCGGGC came in with a sensor-assay potency score (higher = more potent) in assay [2] of -0.203.
The sequence TTTGTGGTCCGCTTGACTGGGT had a sensor-assay potency score (higher = more potent) in assay [2] of -0.403.
In turn, TTGATGGCCACGACAGAGCCGT returned a sensor-assay potency score (higher = more potent) in assay [5] of -0.893.
The sequence TTAATGACGTAGAAGAGCGGCT had a sensor-assay potency score (higher = more potent) in assay [6] of -0.711.
On the same count and under the same terms, the result for ATAGTTGTTGAAGAGATGGTGA reads 0.0987.
Turning to TAAGCAAAGAATACACTTCATT, the sensor-assay potency score (higher = more potent) in assay [5] was -1.02.
On the same count and under the same terms, for TAGCTTTGCCACCAGACGGGTC the value was -1.08; for TAGAACATCAGCAACTCCCTAG, 0.223; for TAACACGTTTGATAAGTGCGAG, -0.52.
For the sequence TATTCTGCTTTTCATCTCCATT, in assay [2], the sensor-assay potency score (higher = more potent) was -1.16.
On to TTCATCCACATTGATGAGCTGT, for which the sensor-assay potency score (higher = more potent) in assay [5] was -0.162.
TTCTTTATCCTGCTCTTGCTGG yielded a sensor-assay potency score (higher = more potent) in assay [2] of -0.363.
Consider TATAACAGCAATGACAATGCAA, for which, in assay [5], the sensor-assay potency score (higher = more potent) was found to be 0.464.
Same read-out and setting: the result for TTGTCTTGCTTTTCTCTGGATG reads -0.807.
Regarding TTTTCCAGCACAATCTCTGGCA, the sensor-assay potency score (higher = more potent) in assay [6] is -0.449.
TTTGTCTTGCTTTTCTCTGGAT yielded a sensor-assay potency score (higher = more potent) in assay [5] of -0.428.
Still for that read-out and setting: the result for TTGCAACGTACTTCCACTCTGC reads 0.505.
TAAAAAGTAATTGTTGACGGTC: the sensor-assay potency score (higher = more potent) in assay [2] worked out at 0.0384.
Consider TTGATGGTCTTGCCGTCGTTGT, for which the sensor-assay potency score (higher = more potent) in assay [6] was -1.26.
In turn, TTAGAACATCAGCAACTCCCTA registered a sensor-assay potency score (higher = more potent) in assay [5] of -0.4.
Same read-out and setting: the result for TAGCTTTTAAAGATGGCTGGAG reads -0.126; that for TTGACAATAGCAAAGTCACCAT, -0.507.
Same read-out and setting: for ATTGATGAGCTGTATCAGCTGC the value was 0.306; for TACTTCATCCACATTGATGAGC, -0.906.
The sequence TTAGAGTTCTCATCTTTGGAAT displayed a sensor-assay potency score (higher = more potent) in assay [2] of -1.06.
With TACTGCAGGAGCACTTTGGTGA, the sensor-assay potency score (higher = more potent) in assay [5] was 0.163.
TATAAGGACTTGTAAGAGCCAG came in with a sensor-assay potency score (higher = more potent) in assay [2] of -0.37.
The same measure, in the same setting: the result for TTTAATGGAAACCATGACTAGG reads -0.722.
Still for that read-out and setting: the result for TTCATCTCCATTCTGACCTGAA reads 0.399.
ATGACGAAAATAAGGAACCTGC gave a sensor-assay potency score (higher = more potent) in assay [6] of -1.05.
Sequence TAAGTATGGAATATAACACGTT registered a sensor-assay potency score (higher = more potent) in assay [5] of -0.0814.
In turn, TTTGTGACACAGAAGTACCTGT displayed a sensor-assay potency score (higher = more potent) in assay [2] of 0.495.
On to TAGACAAATCTTCCTCTCCTGC, for which the sensor-assay potency score (higher = more potent) in assay [5] was -0.927.
Sequence TTCTTAGTAGGTACAAAACTGA registered a sensor-assay potency score (higher = more potent) in assay [5] of -0.855.
On the same count and under the same terms, for TTTTTTAGTGATTAGTTTCATT the value was -0.783.
